Assays:
Conditions in all cases: concentration: 1 μM, replicates: in singlicate; n = 1
TTK = test system: TTK
TXK = test system: TXK
[1] = test system: TYK2(JH1domain-catalytic)
[2] = test system: TYK2(JH2domain-pseudokinase)
TYRO3 = test system: TYRO3
ULK1 = test system: ULK1
ULK2 = test system: ULK2
ULK3 = test system: ULK3
VEGFR2 = test system: T1, VEGFR2
T1 construct: gene KDR

VPS34 = test system: T2, VPS34
T2 construct: gene PIK3C3

VRK2 = test system: VRK2
WEE1 = test system: WEE1
WEE2 = test system: WEE2
WNK1 = test system: WNK1
WNK2 = test system: WNK2
WNK3 = test system: WNK3
WNK4 = test system: WNK4
YANK1 = test system: T3, YANK1
T3 construct: gene STK32A

YANK2 = test system: T4, YANK2
T4 construct: gene STK32B

YANK3 = test system: T5, YANK3
T5 construct: gene STK32C
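Note: KINOMEscan kinase panel screen.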

| Compound | %Inh (TTK) [%] | %Inh (TXK) [%] | %Inh [1] [%] | %Inh [2] [%] | %Inh (TYRO3) [%] | %Inh (ULK1) [%] | %Inh (ULK2) [%] | %Inh (ULK3) [%] | %Inh (VEGFR2) [%] | %Inh (VPS34) [%] | %Inh (VRK2) [%] | %Inh (WEE1) [%] | %Inh (WEE2) [%] | %Inh (WNK1) [%] | %Inh (WNK2) [%] | %Inh (WNK3) [%] | %Inh (WNK4) [%] | %Inh (YANK1) [%] | %Inh (YANK2) [%] | %Inh (YANK3) [%] |
| --- | --- | --- | --- | --- | --- | --- | --- | --- | --- | --- | --- | --- | --- | --- | --- | --- | --- | --- | --- | --- |
| Nc1ncnc2[nH]c(-c3ccccc3)nc12 [AH5015] | 0 | 34 | 38 | 99.3 | 0 | 33 | 5 | 20 | 0 | 0 | 30 | 0 | 0 | 10 | 9 | 13 | 19 | 98 | 4 | 9 |
| COc1cc(Nc2nccc(N3CCC(NC(=O)Nc4cc(C)ccc4C)C3)n2)cc(OC)c1OC (centres unmarked) [GSK1379762] | 16 | 13 | 39 | 3 | 0 | 19 | 4 | 92.4 | 0 | 0 | 0 | 32 | 9 | 1 | 0 | 8 | 25 | 8 | 0 | 10 |
| NC(=O)c1nnc2ccccc2c1N | 12 | 4 | 44 | 38 | 2 | 24 | 0 | 29 | 16 | 20 | 4 | 9 | 20 | 8 | 0 | 0 | 9 | 23 | 0 | 0 |
| COc1ccc(Nc2nccc(-c3cccc(NC(=O)c4cc5cc(F)ccc5[nH]4)c3)n2)cc1 [GSK1229782] | 13 | 17 | 41 | 47 | 23 | 16 | 0 | 23 | 4 | 33 | 27 | 33 | 16 | 11 | 12 | 31 | 59 | 3 | 0 | 30 |
| CC(=O)Nc1nc2cnc(Nc3cc(NC(=O)c4cccc(CCC#N)c4)ccc3C)nc2s1 | 16 | 0 | 21 | 27 | 1 | 0 | 20 | 0 | 29 | 12 | 0 | 0 | 0 | 0 | 22 | 0 | 11 | 15 | 9 | 34 |
| O=C(O)COc1ncnc2cc(-c3ccc4[nH]ncc4c3)sc12 | 0 | 14 | 29 | 55 | 0 | 43 | 26 | 33 | 36 | 27 | 8 | 0 | 6 | 7 | 32 | 1 | 23 | 12 | 4 | 14 |
| COc1cc2ncnc(Nc3ccc4nc(-c5ccccc5)[nH]c4c3)c2cc1OC.Cl [GW282450] | 30 | 0 | 9 | 10 | 0 | 1 | 0 | 2 | 27 | 7 | 0 | 0 | 0 | 10 | 16 | 6 | 0 | 2 | 0 | 9 |
| C[C@@H]1CCCCN1c1cc(-c2ccc3c(N)n[nH]c3c2)nc(N)n1 [GSK2258759] | 0 | 0 | 0 | 3 | 0 | 0 | 0 | 0 | 0 | 0 | 0 | 0 | 13 | 0 | 6 | 16 | 39 | 3 | 0 | 0 |
| Fc1cccc(COc2nnc(-c3ccc4c(c3)CCO4)o2)c1 | 14 | 0 | 3 | 6 | 0 | 0 | 14 | 0 | 25 | 17 | 0 | 0 | 19 | 0 | 0 | 0 | 0 | 0 | 0 | 19 |
| O=C(Nc1ccccc1)Nc1cccc(Oc2ccc3nccn3n2)c1 | 0 | 0 | 14 | 1 | 11 | 0 | 0 | 0 | – | 0 | 0 | 0 | 41 | 0 | 0 | 0 | 17 | 0 | 29 | 0 |
| CCn1c(-c2ccccn2)nc2cnccc21 [SB-736398] | 0 | 10 | 21 | 45 | 0 | 8 | 0 | 0 | 0 | 4 | 26 | 0 | 0 | 0 | 3 | 37 | 36 | 0 | 0 | 32 |
| Cc1ccc(NC(=O)Nc2cccc(Cl)c2)cc1-c1ccc(C(=O)Nc2ccncc2)cc1 [GSK1398468] | 0 | 0 | 0 | 26 | 0 | 11 | 0 | 5 | 16 | 0 | 0 | 2 | 21 | 7 | 0 | 18 | 24 | 10 | 0 | 0 |
| Cc1cc(N2Cc3ccccc3C2)nc(Nc2ccc(S(=O)(=O)N3CCOCC3)cc2)n1.Cl [GSK1669917] | 0 | 0 | 7 | 0 | 0 | 0 | 0 | 0 | 0 | 0 | 0 | 3 | 0 | 0 | 7 | 2 | 10 | 7 | 0 | 0 |
| Cl.O=C(Nc1cccc(-c2nn3ncccc3c2-c2ccnc(Nc3cccnc3)n2)c1)c1c(F)cccc1F [GSK312879] | 0 | 1 | 12 | 19 | 0 | 34 | 0 | 5 | 0 | 0 | 10 | 0 | 0 | 13 | 7 | 10 | 0 | 7 | 10 | 32 |
| Cl.c1ccc(-c2n[nH]cc2-c2ccnc(-c3ccc(CN4CCOCC4)cc3)c2)nc1 [GW776245] | 31 | 7 | 0 | 0 | 0 | 0 | 0 | 20 | 0 | 0 | 0 | 16 | 0 | 0 | 0 | 0 | 0 | 0 | 0 | 0 |
